The source of these data is PubChem BioAssay.

Calls of active or inactive are those of the source.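 How the source made its calls, unless noted: active means inhibition of the reporter signal at or above 50%; inactive means inhibition below 50%.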

Usually inhibition stands for the drop in the measured response relative to a control, in per cent.

Experiment [1] in a line: inhibitors of TNFa-induced NFkB p65 translocation, primary screen, imaging, HUVEC, MLSMR starter and 10KST1 sets (AID 438;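 active means inhibition above 20% together with a positive visual image hit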;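 further: compound added about 3h40 before a 20 min TNFalpha stimulation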;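 on inhibition: signal is the nuclear over cytoplasmic p65 intensity ratio per well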). Particulars: HUVEC TNFa-induced p65 nuclear translocation; cell count: measured here: nuclei count (cytotoxicity indicator), at 2.08 µM; inhibition: at 2 µM, stronger effect = higher value, 0% TNFa-plus-vehicle, 100% no-TNFa wells.
Experiment [2] can be described thus: inhibitors of mutant huntingtin aggregation, primary screen, imaging, exon1htt(103Q)mCFP cells, high-content imaging (AID 483;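 active means visual image review flags a hit and inhibition of aggregation exceeds 20%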;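 further: compound exposure lasted 3 days before fixation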;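 on nuclei count: percent of the per-plate median nuclei count of sample wells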). The conditions noted are these: exon1htt(103Q)mCFP cell line, aggregate imaging, at 2 µM; inhibition of aggregation: stronger effect = higher value; nuclei count: measured here: cell count, toxicity.
Experiment [3] is described as follows: inhibitors of E-selectin induction by TNFa, primary screen, imaging, HUVEC, immunofluorescence, MLSMR starter and 10KST1 sets (AID 487;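 active means visually confirmed hit in the image check and inhibition above 20%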;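 on inhibition: signal is fraction of cell area covered by stained E-selectin grains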;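 on nuclei count: 100% = median nuclei count of all wells on the same plate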). The conditions noted are these: HUVEC TNFalpha-induced E-selectin immunofluorescence imaging, at 2 µM; inhibition: stronger effect = higher value; nuclei count: measured here: cell number, toxicity.
In experiment [4] the target is Voltage-gated potassium channel subunit beta-2 (Rattus norvegicus) (UniProt P62483). Description: KvBeta enzyme negative modulators, primary screen, biochemical, NADPH fluorescence (AID 622;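 active means fluorescence slope higher than the sample average by over 3 SD, cut at about -0.22 in these data, passing the limit was not always enough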;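 further: slope of raw intensity against log time taken from 70 to 1610 s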). Particulars: recombinant KvBeta, 4-cyanobenzaldehyde reduction, at 10 µM, stronger effect = higher value.
Voltage-gated potassium channel subunit beta-2 (Rattus norvegicus), sequence (P62483 whole entry, looked up): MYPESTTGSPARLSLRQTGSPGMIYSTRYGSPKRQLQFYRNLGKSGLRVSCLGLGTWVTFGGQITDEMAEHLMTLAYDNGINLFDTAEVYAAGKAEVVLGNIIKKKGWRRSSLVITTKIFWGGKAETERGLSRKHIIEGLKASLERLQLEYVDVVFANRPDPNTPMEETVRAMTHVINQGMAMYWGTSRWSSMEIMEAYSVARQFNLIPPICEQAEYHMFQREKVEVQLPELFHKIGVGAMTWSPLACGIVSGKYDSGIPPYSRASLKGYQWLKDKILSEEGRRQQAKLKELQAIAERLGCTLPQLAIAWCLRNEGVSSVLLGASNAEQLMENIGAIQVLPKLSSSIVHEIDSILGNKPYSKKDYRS
For experiment [5] the target is unchanged. Description: KvBeta positive modulators, primary screen, biochemical, NADPH fluorescence (AID 623;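 active means NADPH fluorescence slope more negative than the mean of all samples by about 3 SD, 99.7% confidence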;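 further: fluorescence intensity change per second fitted from 20 to 320 s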). Particulars: Recombinant KvBeta, NADPH fluorescence decrease slope, 10 min; at 10 µM; stronger effect = lower value.
Experiment [6] has as its target Alpha-2C adrenergic receptor (Homo sapiens) (UniProt P18825). Kind of experiment: modulators of alpha2C/GIRK thallium flux, primary screen, cell-based, HEK293 alpha2C/GIRK1/2 (AID 624;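 active means fluorescence slope after compound addition differing from the mean of all screened samples at 99.7% confidence, in either direction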;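 further: slope of fluorescence ratio to pre-addition baseline per second over 15 to 24 s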). The conditions noted are these: thallium flux BTC fluorescence, at 10 µM, actives lie on both sides.
Experiment [7] is described as follows: inhibitors of Sendai virus-induced IRF3 signaling, primary screen, TLR/RLR signaling modifier project, cell-based, Sendai virus stimulus, luciferase, 10K MLSCN set (AID 602276;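 active means inhibition at or above 50% at 10 µM; inactive means inhibition below 50%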;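 further: firefly luciferase from ISG56 promoter only with Renilla not read in this screen; 0% = Sendai virus plus DMSO and 100% = medium plus DMSO without virus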). Particulars: HEK293 RL24 IRF3 luciferase reporter, at 10 µM, stronger effect = higher value. For orientation: A reporter such as luciferase makes a cellular process visible.
Experiment [8] in a line: inhibitors of poly I:C-induced TLR3 signaling, primary screen, cell-based, poly I:C stimulus, luciferase, 10K MLSCN set (AID 602277). The conditions noted are these: HEK293-TLR3 RL24 IRF3 luciferase reporter, at 10 µM, stronger effect = higher value.

Alpha-2C adrenergic receptor (Homo sapiens), sequence (P18825 whole entry, looked up): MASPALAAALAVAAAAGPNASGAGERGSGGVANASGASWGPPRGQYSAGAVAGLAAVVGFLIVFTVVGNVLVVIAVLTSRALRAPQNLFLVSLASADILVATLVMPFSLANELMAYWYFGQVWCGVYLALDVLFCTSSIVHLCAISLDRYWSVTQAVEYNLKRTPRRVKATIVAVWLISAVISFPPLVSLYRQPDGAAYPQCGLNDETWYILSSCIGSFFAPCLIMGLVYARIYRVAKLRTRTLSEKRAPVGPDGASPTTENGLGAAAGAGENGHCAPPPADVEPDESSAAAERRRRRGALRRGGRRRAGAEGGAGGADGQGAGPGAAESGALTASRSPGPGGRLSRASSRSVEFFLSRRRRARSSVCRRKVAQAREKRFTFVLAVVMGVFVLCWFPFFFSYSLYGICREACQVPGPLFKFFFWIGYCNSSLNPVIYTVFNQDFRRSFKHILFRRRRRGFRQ

`C=CCOc1ccc(C2/C(=C(\O)c3c(C)[nH]c(C(=O)OC)c3C)C(=O)C(=O)N2CCN(C)C)cc1` (centres undefined): the cell count in experiment [1] came out at 462. In addition, the inhibition in experiment [1] was 0.5% (inactive); in experiment [3] it was -96.2% (inactive); in experiment [7] it was 13.2% (inactive); in experiment [8], 26.6% (inactive). For the same compound, in experiment [2], the inhibition of aggregation was -6.9% (inactive). In addition, the nuclei count in experiment [2] was 99.7%; in experiment [3] it was 118%. Moreover, the fluorescence slope in experiment [4] was -0.536 (inactive). Besides, the NADPH fluorescence slope in experiment [5] is -1.1e-05 (inactive). Further, in experiment [6], the slope is 0.00355 (inactive).
On to `COCCNC(=O)c1cc(-c2cccs2)on1`, for which the cell count in experiment [1] was found to be 793. The inhibition is -4% (inactive) in experiment [1], -46.8% (inactive) in experiment [3], -27.2% (inactive) in experiment [7] and -253% (inactive) in experiment [8]. Besides, the inhibition of aggregation in experiment [2] was -19.1% (inactive). Further, the nuclei count stood at 116% in experiment [2] and 126% in experiment [3]. Further, the fluorescence slope in experiment [4] is -0.587 (inactive). In addition, the NADPH fluorescence slope in experiment [5] is 6.5e-06 (inactive). Also, the slope in experiment [6] is 0.00598 (inactive).
Consider `CCOC(=O)CSc1nc2sc(C)c(C)c2c(=O)n1C`, for which the cell count in experiment [1] stood at 259. Besides, the inhibition was 12.5% (inactive) in experiment [1], 8.8% (inactive) in experiment [3], 11% (inactive) in experiment [7] and 26% (inactive) in experiment [8]. In experiment [2], the inhibition of aggregation is 25.6% (inactive). For the same compound, the nuclei count in experiment [2] was found to be 76.8%; in experiment [3] it was 113%. In experiment [4], the fluorescence slope is -0.36 (inactive). Also, the NADPH fluorescence slope in experiment [5] is 1.9e-05 (inactive). Besides, the slope in experiment [6] was 0.00254 (inactive).
`CCC(=O)Nc1ccc2nc(SCC(=O)N3CCCC3)sc2c1`: the cell count in experiment [1] was 709. The inhibition is -23.3% (inactive) in experiment [1], -56.1% (inactive) in experiment [3], -25.3% (inactive) in experiment [7] and -44.2% (inactive) in experiment [8]. For the same compound, the inhibition of aggregation in experiment [2] was -2.1% (inactive). Further, the nuclei count in experiment [2] came out at 102%; in experiment [3] it was 122%. For the same compound, the fluorescence slope in experiment [4] is -0.503 (inactive). Besides, in experiment [5], the NADPH fluorescence slope is -2.8e-05 (inactive). The slope in experiment [6] was 0.00507 (inactive).
On to `CCOc1cc2[nH]c(=O)n(CCC(=O)NCCc3ccc(OC)c(OC)c3)c(=O)c2cc1OCC`, for which the cell count in experiment [1] came out at 313. For the same compound, the inhibition was -2.1% (inactive) in experiment [1], -19.2% (inactive) in experiment [3], 8.69% (inactive) in experiment [7] and 16.7% (inactive) in experiment [8]. Further, in experiment [2], the inhibition of aggregation is -0.3% (inactive). Also, the nuclei count in experiment [2] was determined as 103%; in experiment [3], 122%. The fluorescence slope in experiment [4] was -0.514 (inactive). Also, the NADPH fluorescence slope in experiment [5] is 2.8e-05 (inactive). For the same compound, the slope in experiment [6] was 0.00653 (inactive).
Turning to `CCN(CCCNC(=O)CC1Oc2ccc(C)cc2NC1=O)Cc1ccccc1` (centres undefined), the cell count in experiment [1] was found to be 548. Besides, the inhibition in experiment [1] is 5.1% (inactive); in experiment [3], -42.9% (inactive); in experiment [7] it was -5.16% (inactive); in experiment [8], 30.7% (inactive). Besides, the inhibition of aggregation in experiment [2] is 30.8% (inactive). Further, the nuclei count in experiment [2] was determined as 102%; in experiment [3], 128%. In addition, in experiment [4], the fluorescence slope was -0.495 (inactive). Also, the NADPH fluorescence slope in experiment [5] was -4.4e-05 (inactive). Also, the slope in experiment [6] is 0.00631 (inactive).
As to `CCC(=O)N1CCN=C1SCc1ccc(Cl)cc1`, the cell count in experiment [1] was 233. The inhibition in experiment [1] was -4.9% (inactive); in experiment [3], 7.9% (inactive); in experiment [7], 21.3% (inactive); in experiment [8] it was 43.1% (inactive). For the same compound, the inhibition of aggregation in experiment [2] is -22.3% (inactive). Also, the nuclei count in experiment [2] is 111%; in experiment [3], 106%. In experiment [4], the fluorescence slope is -0.559 (inactive). Also, in experiment [5], the NADPH fluorescence slope is 5.6e-05 (inactive). In addition, in experiment [6], the slope was 0.00598 (inactive).
In the case of `O=C(NC1CCCCC1)c1ccc(S(=O)(=O)N2CCCCC2)cc1`, the cell count in experiment [1] was 392. Moreover, the inhibition is 2.1% (inactive) in experiment [1], -49.2% (inactive) in experiment [3], -18.3% (inactive) in experiment [7] and -7.9% (inactive) in experiment [8]. Moreover, in experiment [2], the inhibition of aggregation was 5.8% (inactive). Besides, the nuclei count is 96.4% in experiment [2] and 119% in experiment [3]. Moreover, the fluorescence slope in experiment [4] is -0.588 (inactive). Further, the NADPH fluorescence slope in experiment [5] is 1.4e-05 (inactive). In experiment [6], the slope was 0.00499 (inactive).
In the case of `Cc1cccnc1-n1c(CCN2C(=O)c3ccccc3C2=O)nc2ccccc2c1=O`, the cell count in experiment [1] is 359. Besides, the inhibition is -5.4% (inactive) in experiment [1], -12.9% (inactive) in experiment [3], 2.74% (inactive) in experiment [7] and 2.5% (inactive) in experiment [8]. The inhibition of aggregation in experiment [2] was 12.7% (inactive). The nuclei count in experiment [2] came out at 84.4%; in experiment [3] it was 83.7%. Moreover, in experiment [4], the fluorescence slope was -0.327 (inactive). Also, the NADPH fluorescence slope in experiment [5] is -7.6e-06 (inactive). Further, in experiment [6], the slope was 0.00629 (inactive).
Regarding `CCc1cc(=O)oc2cc(OC(C)=O)cc(OC(C)=O)c12`, in experiment [1], the cell count came to 602. The inhibition in experiment [1] was -6% (inactive); in experiment [3], 19.2% (inactive); in experiment [7] it was 11.6% (inactive); in experiment [8], 14% (inactive). For the same compound, the inhibition of aggregation in experiment [2] was 12.3% (inactive). Further, the figures for the nuclei count in experiment [2] and in experiment [3] were 104% and 97.5%, respectively. In experiment [4], the fluorescence slope was -0.0715 (active). In addition, the NADPH fluorescence slope in experiment [5] is 2.1e-05 (inactive). In addition, the slope in experiment [6] is 0.00397 (inactive).
Regarding `O=S(=O)(Nc1nc2ccccc2nc1NCc1ccco1)c1ccc(Cl)cc1`, the cell count in experiment [1] is 481. Moreover, the inhibition in experiment [1] was 0.9% (inactive); in experiment [3], 8.2% (inactive); in experiment [7], 19.4% (inactive); in experiment [8] it was 18.7% (inactive). In addition, in experiment [2], the inhibition of aggregation was 4.8% (inactive). In addition, the nuclei count in experiment [2] turned out to be 101%; in experiment [3] it was 129%. Further, the fluorescence slope in experiment [4] was -0.448 (inactive). In addition, in experiment [5], the NADPH fluorescence slope was -6.1e-05 (inactive). Besides, the slope in experiment [6] was 0.00347 (inactive).
Take `CCc1cc(C(=O)OC)c(NC(=O)CCC(=O)O)s1`: the cell count in experiment [1] came to 719. The inhibition is -5.2% (inactive) in experiment [1], -24% (inactive) in experiment [3], -0.441% (inactive) in experiment [7] and 97.6% (active) in experiment [8]. In addition, the inhibition of aggregation in experiment [2] was 3.9% (inactive). Besides, the nuclei count in experiment [2] stood at 117%; in experiment [3], 106%. In addition, the fluorescence slope in experiment [4] was -0.392 (inactive). Besides, the NADPH fluorescence slope in experiment [5] was 3.6e-05 (inactive). Besides, the slope in experiment [6] was 0.0103 (inactive).
Turning to `O=C(COc1ccc(=O)n(-c2ccccc2)n1)Nc1ccccc1`, the cell count in experiment [1] was 600. The inhibition in experiment [1] is 8% (inactive); in experiment [3] it was 23.8% (inactive); in experiment [7], 9.72% (inactive); in experiment [8], 23.6% (inactive). For the same compound, the inhibition of aggregation in experiment [2] was -6.4% (inactive). Besides, the nuclei count in experiment [2] turned out to be 114%; in experiment [3] it was 119%. The fluorescence slope in experiment [4] is -0.471 (inactive). In addition, in experiment [5], the NADPH fluorescence slope was 7.6e-06 (inactive). Moreover, the slope in experiment [6] is 0.00619 (inactive).
Consider `CCOC(=O)C1=C(C)NC(C)=C(C(=O)OCC)C1C(=O)OC1CCOC1=O` (centres undefined), for which the cell count in experiment [1] was 653. Also, the inhibition in experiment [1] is -4.7% (inactive); in experiment [3] it was -121% (inactive); in experiment [7] it was 9.93% (inactive); in experiment [8], 20% (inactive). Moreover, the inhibition of aggregation in experiment [2] was 5.7% (inactive). The nuclei count in experiment [2] turned out to be 112%; in experiment [3], 103%. Moreover, in experiment [4], the fluorescence slope was -0.587 (inactive). Also, the NADPH fluorescence slope in experiment [5] was -2.6e-05 (inactive). Besides, in experiment [6], the slope was 0.00602 (inactive).
